Bioassay records (PubChem)
Compounds with a hit are over-represented: about 1.2% of the library has one in this group of screens.
DSG3 Ab inh – blocks pemphigus antibody binding to human desmoglein-3; P32926; DSG3-coupled beads, scFv-anti-DSG3-GFP binding, flow cytometry; active compounds read low; binding (percent of control), % at 10 µM; hit rate 0.48% among 310,000;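 active = binding more than 3 SD below its plate's average and above zero; inconclusive = below that plate limit but binding exactly zero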;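 also: hits lower antibody fragment binding to DSG3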
Target sequence (P32926 whole entry, looked up, the tested form may be a part): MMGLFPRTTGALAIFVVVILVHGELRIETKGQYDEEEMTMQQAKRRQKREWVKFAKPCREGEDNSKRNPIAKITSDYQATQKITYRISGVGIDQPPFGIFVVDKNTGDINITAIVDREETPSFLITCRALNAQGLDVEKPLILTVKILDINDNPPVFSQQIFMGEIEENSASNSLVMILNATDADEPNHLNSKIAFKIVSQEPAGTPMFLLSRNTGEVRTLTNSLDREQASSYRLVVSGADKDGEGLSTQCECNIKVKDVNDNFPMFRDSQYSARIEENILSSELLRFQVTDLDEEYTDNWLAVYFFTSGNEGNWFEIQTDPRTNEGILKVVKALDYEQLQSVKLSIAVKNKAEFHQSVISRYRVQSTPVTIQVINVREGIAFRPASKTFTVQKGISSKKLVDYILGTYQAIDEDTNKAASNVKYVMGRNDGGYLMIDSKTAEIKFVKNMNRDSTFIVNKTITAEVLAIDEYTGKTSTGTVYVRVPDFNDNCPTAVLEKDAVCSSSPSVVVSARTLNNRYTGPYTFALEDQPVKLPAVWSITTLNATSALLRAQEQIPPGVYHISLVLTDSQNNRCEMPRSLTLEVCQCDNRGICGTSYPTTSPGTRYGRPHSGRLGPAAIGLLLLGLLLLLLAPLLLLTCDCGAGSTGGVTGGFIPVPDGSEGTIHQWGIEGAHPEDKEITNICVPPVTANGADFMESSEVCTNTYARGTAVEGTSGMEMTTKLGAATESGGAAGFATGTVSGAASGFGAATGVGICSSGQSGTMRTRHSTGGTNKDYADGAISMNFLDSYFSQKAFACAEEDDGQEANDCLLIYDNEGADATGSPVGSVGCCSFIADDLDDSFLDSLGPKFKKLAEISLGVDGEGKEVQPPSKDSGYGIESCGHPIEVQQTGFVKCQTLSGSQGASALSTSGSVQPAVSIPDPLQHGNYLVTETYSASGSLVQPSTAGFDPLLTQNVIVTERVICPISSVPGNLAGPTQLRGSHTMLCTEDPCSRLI
MEP2 TOR yeast – alters MEP2-GFP fluorescence in TOR pathway yeast screen; S. cerevisiae MEP2-GFP strain, flow cytometry GFP, 3 h; 100% = DMSO control level; hit rate 0.51% among 330,000; GFP response vs DMSO, % at 10 µM;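 active = GFP response versus DMSO above a set limit, roughly screen mean plus 3 SD, cut at about 180% in these data; inconclusive = fewer than 70 cells counted for a yeast strain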;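 also: median GFP fluorescence of the barcode-gated MEP2-GFP cells per well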
LAP4-GFP MLPCN – alters LAP4-GFP fluorescence in TOR pathway yeast screen; S. cerevisiae LAP4-GFP multiplex, flow cytometry GFP, 3 h; median GFP as percent of DMSO wells; GFP response vs DMSO, % at 10 µM; hit rate 0.34% among 320,000; AID 2023;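 active = GFP response vs DMSO above a set limit, about the screen mean plus 3 SD, cut at about 150% in these data; inconclusive = under 70 cell events counted for the yeast strain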
AGP1-GFP MLPCN – modulators of TOR pathway AGP1-GFP in S. cerevisiae; S. cerevisiae AGP1-GFP multiplex flow cytometry, 3 h; GFP as percent of DMSO wells; hit rate 0.02% among 320,000; GFP response vs DMSO, % at 10 µM; AID 2066;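 active = GFP response relative to DMSO above a set limit, near screen average plus 3 SD, cut at about 150% in these data; inconclusive = fewer than 70 cells counted for the yeast strain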;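 also: median GFP channel fluorescence of the gated AGP1 strain per well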
RPL19A-GFP yeast – yeast TOR pathway RPL19A-GFP modulation; S. cerevisiae RPL19A-GFP strain, flow cytometry, 3 h; active compounds read low; percent response vs DMSO, % at 10 µM; hit rate 0.3% among 330,000; AID 2025;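 active = percent response vs DMSO below 50%; inconclusive = fewer than 70 events counted for the yeast strain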;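 also: median channel GFP fluorescence of the barcoded RPL19A-GFP strain; ratio of sample median GFP to plate DMSO average so 100% = DMSO; lower means less RPL19A-GFP as with rapamycin TOR inhibition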
CIT2-GFP yeast – alters CIT2-GFP fluorescence in TOR pathway yeast screen. S. cerevisiae CIT2-GFP strain, flow cytometry, 3 h; 100 means same as DMSO wells. GFP response vs DMSO, % at 10 µM. hit rate 0.065% among 320,000. AID 2029;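 active = GFP response relative to DMSO above a set limit, near the screen mean plus 3 SD, cut at about 150% in these data; inconclusive = Fewer than 70 cells measured for a yeast strain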;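 also: ratio of well median GFP fluorescence to mean of DMSO wells on the plate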
LAP4-GFP pick2 – second confirmation of modulators of TOR reporter LAP4-GFP in yeast. shares compounds with LAP4-GFP MLPCN. S. cerevisiae LAP4-GFP strain, flow cytometry GFP, 3 h. GFP response vs DMSO, % at 10 µM. hit rate 20% among 590;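 active = GFP signal as percent of the solvent control above about 150%, meaning raised reporter expression, limit read from the data; inconclusive = fewer than 70 cells counted in the well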;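 also: ratio of well median GFP fluorescence to plate DMSO mean so 100% = DMSO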
MEP2 cherry2 – yeast MEP2-GFP modulation, second cherry pick | GFP response vs DMSO, % at 10 µM | hit rate 10% among 590 | shares compounds with LAP4-GFP MLPCN | S. cerevisiae MEP2-GFP strain, flow cytometry GFP, 3 h;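 active = GFP signal above 150% of the solvent control wells, that is a rise of more than half; inconclusive = fewer than 70 yeast cells counted in the well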;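 also: median channel GFP fluorescence of all gated yeast cells per well; ratio of median GFP to plate DMSO average so 100% = DMSO level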
RPL19A-GFP pick2 – yeast RPL19A-GFP TOR reporter modulation, second cherry pick. S. cerevisiae RPL19A-GFP strain, flow cytometry GFP, 3 h; active compounds read low; 100% means same as DMSO wells. hit rate 3% among 590. shares compounds with LAP4-GFP MLPCN. GFP response vs DMSO, % at 10 µM;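 active = under 65% GFP response relative to DMSO; inconclusive = yeast strain with under 70 measured events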;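 also: median GFP channel fluorescence per well over the all cells gate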
CIT2-GFP pick2 – yeast CIT2-GFP TOR reporter modulation, second cherry pick | shares compounds with LAP4-GFP MLPCN | S. cerevisiae CIT2-GFP strain, flow cytometry GFP, 3 h; DMSO control wells read 100% | GFP response vs DMSO, % at 10 µM | hit rate 8% among 590 | AID 2624;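 active = GFP response vs DMSO above about 150%, limit read from the data; inconclusive = fewer than 70 events counted for a yeast strain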;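 also: median green fluorescence per well over all gated yeast cells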
AGP1-GFP pick2 – second confirmation of modulators of TOR reporter AGP1-GFP in yeast; shares compounds with LAP4-GFP MLPCN; S. cerevisiae AGP1-GFP strain, flow cytometry GFP, 3 h; percent response vs DMSO, % at 10 µM; 590 tested, under 10 active; AID 2643;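 active = over 150 percent of DMSO response; inconclusive = yeast strain measured with under 70 events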;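 also: median GFP channel fluorescence over all cells without mother daughter split; sample median GFP divided by mean DMSO control so 100% equals DMSO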
Yeast autofluor – yeast s288c autofluorescence artifact, counter-screen. shares compounds with LAP4-GFP MLPCN. S. cerevisiae s288c, 520 nm autofluorescence, flow cytometry, 3 h; active compounds read high; zero means same as solvent-only cells. fluorescence change (kMESF span) at 33 µM. 610 tested, under 10 active. AID 2757;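 active = fluorescence span over the dose series, or activity score, above about 33, limit read from the data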
Yeast autofl DR – yeast s288c autofluorescence artifact in dose response; shares compounds with LAP4-GFP MLPCN; S. cerevisiae s288c parental, compound autofluorescence, flow cytometry, 3 h; fluorescence change (span) at 33 µM; 110 tested, under 10 active; AID 488829;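 active = fluorescence change span, or the activity score built from it, above 25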
TORC1 bypass gr – stops wildtype yeast growth while TORC1 bypass cells still grow. shares compounds with LAP4-GFP MLPCN. S. cerevisiae BY4741 spot growth rating, 48-72 h; active compounds read low. growth rating (0-3) at 30 µM. 120 tested, under 10 active;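 active = growth rating at most 1 for wild type yeast while the TORC1 bypass strain still grows fully, rated 3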
Starred values were filed as active, the others as inactive; u = inconclusive; x = no result given.

SMILES	DSG3 Ab inh	MEP2 TOR yeast	LAP4-GFP MLPCN	AGP1-GFP MLPCN	RPL19A-GFP yeast	CIT2-GFP yeast	LAP4-GFP pick2	MEP2 cherry2	RPL19A-GFP pick2	CIT2-GFP pick2	AGP1-GFP pick2	Yeast autofluor	others
Cc1ccc(S(=O)(=O)N2C[C@H]3[C@H]4C(=O)N(c5ccccc5)C(=O)[C@H]4C[C@H](OC(=O)Nc4c(C)noc4C)[C@@]3(O)C2)cc1	104	x	x	x	x	x	x	x	x	x	x	x
O=C(Nc1ccccc1Cl)Nc1ccnn1C1CCN(C(=O)CCN2CCCO2)CC1	107	96	89	95	95	93	x	x	x	x	x	x
CC(C)c1cc(-c2cc(C(=O)NCc3ccccc3)on2)nc(NCC2CC2)n1	99	92	144	80	91	63	117	103	96	109	100	x
CC(C)(C)C(=O)NC(=S)NNC(=O)c1ccc(-c2ccccc2)cc1	100	126	246*	88	89	94	x	x	x	x	x	1.4	Yeast autofl DR=0.73;TORC1 bypass gr=3
COc1cccc(-c2ncc3ccccc3c2COC(=O)c2cccc(Br)c2)c1	x	103	159*	101	95	81	132	98	91	105	96	x
CC(Oc1ccc(Cl)cc1)C(=O)NNC(=S)NC(=O)c1ccco1 (configuration not stated)	105	101	242*	102	88	112	x	x	x	x	x	0.91	Yeast autofl DR=0.52;TORC1 bypass gr=3
Fc1ccc(Nc2ccnc(Nc3ccc(F)cc3)n2)cc1	105	110	100	105	106	105	x	x	x	x	x	x
CC(C)NC(=O)C1CCN(Cc2cccc(Oc3ccccc3)c2)CC1	106	103	93	100	105	99	x	x	x	x	x	x
COc1ccc(/C=C2/C(=O)ON=C2c2ccccc2)cc1OC	100	87	171*	80	89	83	x	x	x	x	x	0.5
COc1ccc(-c2cc3cc(C(=O)O)ccn3c2C(=O)c2ccccc2)cc1	109	110	150*	106	101	110	x	x	x	x	x	0
CCOC(=O)C1CCN(C2CC(=O)N(c3cccc(Cl)c3)C2=O)CC1 (configuration not stated)	103	90	93	95	94	89	x	x	x	x	x	x
CCOC(=O)COc1ccc2c(c1)c(C(C)=O)c(C)n2-c1ccccc1	103	104	99	93	98	95	x	x	x	x	x	x
O=C1ON=C(c2ccccc2)/C1=C/c1ccc(-c2ccccc2[N+](=O)[O-])o1	112	91	179*	86	86	88	150*	117	100	106	98	0.6
c1ccc(-c2ccccc2OCCCN2CCCCCC2)cc1	97	98	98	107	103	99	x	x	x	x	x	x
COc1cc(/C=C2\C(=O)ON=C2c2ccccc2)cc(OC)c1OC	110	90	143	75	78	76	195*	120	96	123	94	0
O=C(O)c1cccc2cc(-c3ccccc3)oc(=O)c12	96	95	91	102	98	99	x	x	x	x	x	x
COc1cccc(CNC(=O)CSc2nnc3c(n2)[nH]c2ccccc23)c1	x	97	95	104	104	103	x	x	x	x	x	x
CC1(c2ccc3c(c2)OCO3)NC(=O)N(CC(=O)Nc2ccc(N3CCOCC3)cc2)C1=O (configuration not stated)	x	96	97	96	94	92	x	x	x	x	x	x
C=CC[C@@H](CC(=O)OC(C)(C)C)C(=O)OC[C@@H]1CCCN1C(=O)[C@@H](CC=C)CC(=O)N[C@H](CO)Cc1ccccc1	106	98	198*	95	83	66	99	94	100	106	95	x
CCCc1cc(C(=O)Nc2ccc(C(=O)c3ccc(C)cc3)cc2)n(C)n1	202	95	118	106	88	94	x	x	x	x	x	x
CC1(c2ccccc2)ON(c2ccccc2C(F)(F)F)C1=O (configuration not stated)	x	75	114	73	92	78	128	113	101	115	99	0.3
Cc1c(C)c2cccnc2c2ncccc12	111	89	183*	69	90	80	118	133	97	117	99	x
O=C(CSCc1ccc(Cl)cc1)N1CCOCC1	108	99	93	102	101	102	x	x	x	x	x	x
COc1ccc(S(=O)(=O)N(C)CC(=O)NCCN2CCOCC2)cc1C	117	101	91	98	102	95	x	x	x	x	x	x
CC1(C)C(=O)Nc2ccccc2N1C(=O)COc1ccccc1C#N	124	99	158*	117	87	92	100	100	98	107	99	x
SMILES	DSG3 Ab inh	MEP2 TOR yeast	LAP4-GFP MLPCN	AGP1-GFP MLPCN	RPL19A-GFP yeast	CIT2-GFP yeast	LAP4-GFP pick2	MEP2 cherry2	RPL19A-GFP pick2	CIT2-GFP pick2	AGP1-GFP pick2	Yeast autofluor	others
O=C1C(c2ccccc2)=[N+]([O-])c2ccccc21	103	93	160*	87	105	89	116	121	106	120	103	x
COC1CCCN(C(=O)c2ccc(OC3CCN(CCc4ccccc4)CC3)cc2)C1 (configuration not stated)	110	102	104	110	100	112	x	x	x	x	x	x
CCc1cc2c(COC(=O)c3cccc(NS(C)(=O)=O)c3)cc(=O)oc2cc1O	98	105	109	101	100	102	x	x	x	x	x	x
O=C(Nc1ccccn1)C(c1ccccc1)c1ccccc1	107	x	x	x	x	x	x	x	x	x	x	x
C#CCNC(=O)C1=C[C@@H](c2ccc(Br)cc2)[C@H](CCCO)[C@@H](OCC)O1	101	105	94	105	96	102	x	x	x	x	x	x
CC(=O)c1cccc(NC(=O)CC2CCCC2)c1	97	113	105	101	101	98	x	x	x	x	x	x
